Screens deposited in PubChem BioAssay by several laboratories.
CHOP inhibitor: blocks CHOP induction under ER stress | inhibition, % at 10 µM | CHO-K1 CHOP-promoter luciferase, tunicamycin-induced, 15-18 h | hit rate 3.8% among 220,000;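 active means compounds that reduced the stress-induced luciferase reporter signal by more than about 70% of percent inhibition, limit read from the data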;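 further: 0% = tunicamycin plus vehicle and 100% = wells without tunicamycin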
Hsp70 activator: Hsp70 transcriptional activation, primary screen; HeLa Hsp70 promoter luciferase reporter, luminescence; scaled: vehicle 0, proteasome-inhibitor control 100%; activation, % at 10 µM; hit rate 0.04% among 200,000; AID 1203;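 active means activation above the mean across all tested compounds plus 3 SD, cutoff set per campaign, cut at about 5.5% in these data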;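 further: 100% = MG132 at 30 µM as the positive control and 0% = DMSO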
S1P4 agonist: agonists of human S1P4 receptor. activation, % at 4.98 µM. S1P4-expressing cell line, agonist reporter assay. hit rate 0.35% among 220,000. AID 1509. O95977; in the data active means activation above about 11%;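 further: 0% = DMSO vehicle and 100% = reference agonist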
Target sequence (O95977 whole entry, looked up): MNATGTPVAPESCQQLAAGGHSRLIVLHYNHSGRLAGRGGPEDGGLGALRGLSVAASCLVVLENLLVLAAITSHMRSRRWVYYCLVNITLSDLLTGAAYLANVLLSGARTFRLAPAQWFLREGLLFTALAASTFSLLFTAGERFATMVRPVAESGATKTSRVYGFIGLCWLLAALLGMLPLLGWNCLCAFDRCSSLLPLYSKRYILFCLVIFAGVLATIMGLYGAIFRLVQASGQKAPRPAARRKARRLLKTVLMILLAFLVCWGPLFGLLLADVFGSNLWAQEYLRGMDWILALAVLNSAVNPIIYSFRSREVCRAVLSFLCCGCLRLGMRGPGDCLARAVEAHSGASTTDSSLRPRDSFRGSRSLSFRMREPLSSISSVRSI
S1P4 antag: human S1P4 receptor antagonism. O95977. S1P4-expressing cells, antagonist mode, reporter read-out. inhibition, % at 4.98 µM. hit rate 0.26% among 220,000. AID 1510; in the data active means inhibition above about 29%;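 further: 0% = wells stimulated with agonist and 100% = vehicle wells without agonist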
CHOP inh conf: confirmation of CHOP induction inhibitors. shares compounds with CHOP inhibitor. CHO-CHOP promoter luciferase reporter, tunicamycin-induced, luminescence. inhibition, % at 10 µM. hit rate 45% among 2,100. AID 504437;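 active means mean of three repeat readings of reporter signal inhibition above a set limit, cut at about 70% in these data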;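 further: 0% = tunicamycin plus vehicle and 100% = wells lacking tunicamycin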
Numbers without * were called inactive. Most compounds without a hit are left out; they make up all but 4.2% or so of the library.

How did CN(Cc1ccccc1)CC(O)COc1ccc(CNCCCOc2cccnc2)cc1 (stereo unspecified) do in these assays?
CHOP inhibitor: -3.0; Hsp70 activator: 0.2; S1P4 agonist: 0.0; S1P4 antag: 9.7

How did CC1=CC(C)(C)N(C(=O)c2ccc(F)cc2)c2cc3c(cc21)OCO3 do in these assays?
CHOP inhibitor: 98.0*; Hsp70 activator: -0.1; S1P4 agonist: 1.3; S1P4 antag: 9.1; CHOP inh conf: 71.1*

Results for Cc1ccc(NC(=O)/C(C#N)=C/c2cn(CC(=O)NCc3ccco3)c3ccccc23)cc1C ?
CHOP inhibitor: -47.4; Hsp70 activator: -0.2; S1P4 agonist: 0.6; S1P4 antag: -2.9

What do the screens show for `O=C(NNC(=S)Nc1ccc(Cl)cc1)c1ccccc1OC(F)F`?
CHOP inhibitor: 37.5; Hsp70 activator: 0.2; S1P4 agonist: 1.1; S1P4 antag: -8.0

Results for CCOCC(=O)Nc1ccccc1C(=O)OCC ?
CHOP inhibitor: 37.7; Hsp70 activator: -0.4; S1P4 agonist: 0.2; S1P4 antag: -9.1

What do the screens show for `Cc1cccc(COCC(Cc2ccccc2)N2CCN(C(=O)c3ccc(C(F)(F)F)cc3)CCC2=O)c1` (stereo unspecified)?
CHOP inhibitor: 24.9; Hsp70 activator: -0.4; S1P4 agonist: 0.4; S1P4 antag: 0.4

How did Cc1ccccc1Oc1cc(-n2ncc(Cl)c(Cl)c2=O)ncn1 do in these assays?
CHOP inhibitor: 108.2*; Hsp70 activator: 0.9; S1P4 agonist: 0.6; S1P4 antag: -6.5; CHOP inh conf: 118.7*

How did S=c1[nH]nc(-c2ccc(Cl)cc2)n1-c1cccnc1 do in these assays?
CHOP inhibitor: -6.6; S1P4 agonist: 2.1; S1P4 antag: 7.2

Results for O=C(/C=C/C=C/c1ccccc1)c1ccco1 ?
CHOP inhibitor: -5.7; S1P4 agonist: -0.5; S1P4 antag: 18.6

How did Cc1ccc(C2CC2c2n[nH]c(=S)n2-c2ccc(Cl)cc2)cc1 (stereo unspecified) do in these assays?
CHOP inhibitor: 105.5*; Hsp70 activator: -0.3; S1P4 agonist: 0.2; S1P4 antag: -7.1; CHOP inh conf: -2.1

How did CC(C)(C)c1cc(C(c2cccnc2)N2CCN(CCO)CC2)cc(C(C)(C)C)c1O (stereo unspecified) do in these assays?
CHOP inhibitor: 110.3*; Hsp70 activator: -0.4; S1P4 agonist: -2.2; S1P4 antag: -0.7; CHOP inh conf: -59.8

Results for COc1ccccc1N1CCN(CC(O)COc2c(OC)cccc2OC)CC1 (stereo unspecified) ?
CHOP inhibitor: -10.7; Hsp70 activator: -0.1; S1P4 agonist: 1.4; S1P4 antag: -8.5

How did CN1C(=O)NC(c2ccccc2)C2=C1CN(c1ccc3ccccc3c1)C2=O (stereo unspecified) do in these assays?
CHOP inhibitor: 96.3*; Hsp70 activator: 0.2; S1P4 agonist: 0.7; S1P4 antag: -13.8; CHOP inh conf: 14.6

What do the screens show for `Cc1nc(N2CCN(c3ccccc3)CC2)[nH]c(=O)c1Cc1cccc2ccccc12`?
CHOP inhibitor: 97.2*; Hsp70 activator: -0.5; S1P4 agonist: -1.2; S1P4 antag: -1.0; CHOP inh conf: -3.5

How did Cc1nonc1NC(=O)CSc1nc(C23CC4CC(CC(C4)C2)C3)nc2ccccc12 do in these assays?
CHOP inhibitor: 100.1*; S1P4 agonist: 2.6; S1P4 antag: -13.8; CHOP inh conf: -1.9

Results for Cc1cccc(C)c1NC(=O)COc1ccccc1C(=O)Nc1ccc(Br)cn1 ?
CHOP inhibitor: 106.3*; Hsp70 activator: 0.1; S1P4 agonist: -0.3; S1P4 antag: -12.1; CHOP inh conf: 101.5*

How did O=c1[nH]c2cc(Cl)ccc2n(CCNc2ncc(C(F)(F)F)cc2Cl)c1=O do in these assays?
CHOP inhibitor: 32.1; Hsp70 activator: -0.3; S1P4 agonist: 1.3; S1P4 antag: -12.2

What do the screens show for `O=S(=O)(CCc1nnc(-c2ccccc2)o1)c1ccc2ccccc2c1`?
CHOP inhibitor: -4.1; Hsp70 activator: 0.0; S1P4 agonist: 1.4; S1P4 antag: -2.6

How did CCCc1nn(-c2ccccc2)c2c1C(c1cccs1)C(C#N)=C(N)O2 (stereo unspecified) do in these assays?
CHOP inhibitor: 107.7*; Hsp70 activator: -0.3; S1P4 agonist: -1.5; S1P4 antag: 1.1; CHOP inh conf: -37.8

How did Nc1c(S(=O)(=O)c2ccccc2)c2nc3ccccc3nc2n1/N=C/c1cccc(O)c1 do in these assays?
CHOP inhibitor: 102.9*; Hsp70 activator: 0.1; S1P4 agonist: -1.1; S1P4 antag: -12.4; CHOP inh conf: 71.9*

How did COc1ccc(CCn2c(N)c(S(=O)(=O)c3cccs3)c3nc4ccccc4nc32)cc1OC do in these assays?
CHOP inhibitor: 25.7; Hsp70 activator: 1.1; S1P4 agonist: -1.1; S1P4 antag: 4.8

What do the screens show for `Nc1ccc(N2CCCCCC2)cc1`?
Hsp70 activator: 0.3; S1P4 agonist: 1.1; S1P4 antag: -12.0; CHOP inh conf: 127.7*

Results for O/N=C(\c1ccc(Cl)cc1Cl)c1ncc(C(F)(F)F)cc1Cl ?
CHOP inhibitor: 106.9*; Hsp70 activator: -0.1; S1P4 agonist: 0.1; S1P4 antag: -1.6; CHOP inh conf: 111.3*

What do the screens show for `Cc1nc2c(cnn2-c2ccc(Cl)cc2)c(=O)n1-c1ccc(N2CCC(C)CC2)cc1`?
CHOP inhibitor: 54.6; Hsp70 activator: -0.2; S1P4 agonist: -2.4; S1P4 antag: -16.4

What do the screens show for `CN1CCN(CC(=O)N2CCn3c4c(c5cc(C6CCCCC6)ccc53)CCCC42)CC1` (stereo unspecified)?
Hsp70 activator: -0.5; S1P4 agonist: -0.8; S1P4 antag: -33.5; CHOP inh conf: 131.9*

What do the screens show for `O=C(CN1c2ccccc2Sc2ccccc21)NNC(=O)Nc1cccc(Cl)c1`?
CHOP inhibitor: 103.1*; S1P4 agonist: 1.7; S1P4 antag: -5.3; CHOP inh conf: 117.5*

Results for O=C(O)c1ccc2c(c1)C(=O)N(CCC1=CCCCC1)C2=O ?
CHOP inhibitor: -3.6; Hsp70 activator: -0.2; S1P4 agonist: -0.1; S1P4 antag: -1.2

Results for CCOc1cc(/C=C2/C(=O)ON=C2C)ccc1OCc1ccccc1 ?
CHOP inhibitor: 105.1*; Hsp70 activator: -0.4; S1P4 agonist: 0.2; S1P4 antag: -26.5; CHOP inh conf: -16.2

What do the screens show for `O=S(=O)(Nc1ccc(S(=O)(=O)Nc2ccccc2)cc1)c1ccccc1`?
CHOP inhibitor: -7.5; Hsp70 activator: -0.5; S1P4 agonist: -1.8; S1P4 antag: -8.7

Results for Cc1cc(=O)n2c3c(sc2n1)C(=O)N(Cc1ccccc1)C3=O ?
CHOP inhibitor: 105.1*; Hsp70 activator: -0.1; S1P4 agonist: 0.7; S1P4 antag: -3.8; CHOP inh conf: -20.3

How did CCOC(=O)N1CCN(S(=O)(=O)c2ccc(C)c(C)c2C)CC1 do in these assays?
CHOP inhibitor: 13.5; Hsp70 activator: -0.2; S1P4 agonist: 3.4; S1P4 antag: -62.6

What do the screens show for `Cc1ccc(NC(=O)CS(=O)CC(=O)NC(C)CCc2ccco2)cc1Cl` (stereo unspecified)?
CHOP inhibitor: 24.7; Hsp70 activator: -0.1; S1P4 agonist: 0.3; S1P4 antag: -14.8

How did CC(OC(=O)c1oc2ccccc2c1CSC1CCCCC1)C(=O)NC(N)=O (stereo unspecified) do in these assays?
CHOP inhibitor: 101.2*; Hsp70 activator: -0.2; S1P4 agonist: -0.1; S1P4 antag: -4.7; CHOP inh conf: 36.3

Results for NC(=O)CC(NC(=O)Cc1ccc(Br)cc1)c1ccc(NCc2cc(F)ccc2F)c([N+](=O)[O-])c1 (stereo unspecified) ?
CHOP inhibitor: 97.0*; CHOP inh conf: 6.8
